In the supplement of paper PMC11732987, “Enantioselective OTUD7B fragment discovery through chemoproteomics screening and high-throughput optimisation” (Communications Chemistry, 2025):

Experiments:
Assay in all cases: log2 ratio of Biotin-Ahx-Ub-VS probe labelling (fragment/DMSO); higher = less target engagement (more negative = stronger competition), active = hit call of the paper (q ≤ 0.05, log2 ratio ≤ -1)
Conditions in all cases: compound concentration: 200 uM; treatment time: 3 h
[1] = biological target: T1, USP42 (UniProt Q9H9J4)
T1 sequence (whole entry): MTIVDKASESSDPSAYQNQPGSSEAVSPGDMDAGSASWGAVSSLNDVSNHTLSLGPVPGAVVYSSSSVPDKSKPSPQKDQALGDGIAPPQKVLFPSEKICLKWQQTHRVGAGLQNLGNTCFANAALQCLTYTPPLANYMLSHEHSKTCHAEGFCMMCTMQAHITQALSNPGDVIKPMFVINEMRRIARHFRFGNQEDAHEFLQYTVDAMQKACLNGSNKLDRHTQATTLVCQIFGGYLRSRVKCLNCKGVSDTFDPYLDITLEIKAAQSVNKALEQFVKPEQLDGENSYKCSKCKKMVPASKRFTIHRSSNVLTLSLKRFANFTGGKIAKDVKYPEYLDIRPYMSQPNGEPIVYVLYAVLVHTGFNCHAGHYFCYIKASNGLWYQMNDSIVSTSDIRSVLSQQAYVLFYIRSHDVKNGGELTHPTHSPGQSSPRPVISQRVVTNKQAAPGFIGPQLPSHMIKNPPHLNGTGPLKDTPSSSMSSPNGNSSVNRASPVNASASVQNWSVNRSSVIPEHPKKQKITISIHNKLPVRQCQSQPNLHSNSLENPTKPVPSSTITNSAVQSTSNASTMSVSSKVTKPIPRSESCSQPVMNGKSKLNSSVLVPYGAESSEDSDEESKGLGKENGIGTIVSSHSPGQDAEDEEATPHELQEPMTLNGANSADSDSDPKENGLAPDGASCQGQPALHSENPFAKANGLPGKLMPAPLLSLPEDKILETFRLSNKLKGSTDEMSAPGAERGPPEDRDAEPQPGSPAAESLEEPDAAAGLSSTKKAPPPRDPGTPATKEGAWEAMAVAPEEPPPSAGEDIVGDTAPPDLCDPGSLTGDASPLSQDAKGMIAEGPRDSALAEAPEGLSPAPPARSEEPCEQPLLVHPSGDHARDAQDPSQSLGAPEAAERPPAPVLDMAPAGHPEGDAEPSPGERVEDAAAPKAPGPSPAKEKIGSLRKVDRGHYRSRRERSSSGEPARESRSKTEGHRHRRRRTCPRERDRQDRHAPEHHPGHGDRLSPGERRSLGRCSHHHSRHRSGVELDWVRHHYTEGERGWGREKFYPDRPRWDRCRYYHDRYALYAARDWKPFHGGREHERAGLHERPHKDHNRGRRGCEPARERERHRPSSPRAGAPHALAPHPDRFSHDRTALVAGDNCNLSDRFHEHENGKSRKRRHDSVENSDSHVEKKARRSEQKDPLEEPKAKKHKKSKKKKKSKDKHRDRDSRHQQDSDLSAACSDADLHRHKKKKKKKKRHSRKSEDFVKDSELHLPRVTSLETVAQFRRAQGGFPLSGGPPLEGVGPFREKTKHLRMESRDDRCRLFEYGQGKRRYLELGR
Procedure, shortened: (§1)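 HEK293T lysate (495 µg per sample, in Tris/CHAPS/IGEPAL buffer with protease inhibitors) was exposed in triplicate for 3 h to fragment at 200 µM or to vehicle, then to Biotin-Ahx-Ub-VS at 0.5 µM final for 1 h. Labelled DUBs were enriched on NeutrAvidin, digested with LysC and trypsin, and analysed by diaPASEF LC-MS/MS. Spectronaut label-free quantities were normalised to the global median, and values are average log2 ratios of fragment over vehicle from an unpaired t-test. Only proteins with ≥2 unique peptides were used.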

[2] = biological target: USP46 (UniProt P62068)
Procedure, shortened: as §1

[3] = biological target: T2, USP47 (UniProt Q96K76)
T2 sequence (whole entry): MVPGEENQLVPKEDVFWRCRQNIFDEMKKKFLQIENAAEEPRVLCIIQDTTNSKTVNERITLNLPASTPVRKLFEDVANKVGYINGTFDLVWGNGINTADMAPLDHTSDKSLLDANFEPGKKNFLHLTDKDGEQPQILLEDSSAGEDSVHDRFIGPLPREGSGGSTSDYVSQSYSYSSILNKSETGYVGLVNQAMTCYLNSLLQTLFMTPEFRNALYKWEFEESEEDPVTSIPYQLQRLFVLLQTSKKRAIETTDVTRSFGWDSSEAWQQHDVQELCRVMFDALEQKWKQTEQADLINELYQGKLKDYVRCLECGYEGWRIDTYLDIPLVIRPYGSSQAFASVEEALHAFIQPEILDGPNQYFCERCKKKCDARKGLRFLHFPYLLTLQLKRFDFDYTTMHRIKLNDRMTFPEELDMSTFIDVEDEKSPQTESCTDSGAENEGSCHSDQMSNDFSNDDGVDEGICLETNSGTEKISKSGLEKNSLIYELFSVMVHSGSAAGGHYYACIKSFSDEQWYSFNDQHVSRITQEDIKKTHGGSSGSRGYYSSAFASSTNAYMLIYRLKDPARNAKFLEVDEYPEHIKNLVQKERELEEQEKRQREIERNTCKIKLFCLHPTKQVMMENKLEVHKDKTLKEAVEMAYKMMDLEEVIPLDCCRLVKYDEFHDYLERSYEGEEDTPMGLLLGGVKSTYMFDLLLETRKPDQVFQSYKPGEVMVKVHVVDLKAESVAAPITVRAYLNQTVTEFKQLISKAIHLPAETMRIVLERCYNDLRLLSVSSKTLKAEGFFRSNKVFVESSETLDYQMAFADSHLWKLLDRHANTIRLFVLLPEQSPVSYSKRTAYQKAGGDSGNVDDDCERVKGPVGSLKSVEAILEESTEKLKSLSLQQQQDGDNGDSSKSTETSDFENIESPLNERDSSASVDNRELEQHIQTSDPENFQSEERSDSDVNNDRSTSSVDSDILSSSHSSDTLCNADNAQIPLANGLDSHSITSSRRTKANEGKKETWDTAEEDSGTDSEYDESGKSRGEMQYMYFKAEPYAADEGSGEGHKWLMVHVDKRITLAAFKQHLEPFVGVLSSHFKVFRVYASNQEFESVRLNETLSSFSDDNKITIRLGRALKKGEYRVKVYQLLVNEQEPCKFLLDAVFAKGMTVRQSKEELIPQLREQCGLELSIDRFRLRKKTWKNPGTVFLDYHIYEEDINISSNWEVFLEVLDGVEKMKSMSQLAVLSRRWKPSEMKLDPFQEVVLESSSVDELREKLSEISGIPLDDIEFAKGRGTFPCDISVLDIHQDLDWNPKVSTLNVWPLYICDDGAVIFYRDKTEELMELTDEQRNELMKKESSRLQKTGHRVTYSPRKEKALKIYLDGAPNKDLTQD
Procedure, shortened: as §1

[4] = biological target: T3, USP48 (UniProt Q86UV5)
T3 sequence (whole entry): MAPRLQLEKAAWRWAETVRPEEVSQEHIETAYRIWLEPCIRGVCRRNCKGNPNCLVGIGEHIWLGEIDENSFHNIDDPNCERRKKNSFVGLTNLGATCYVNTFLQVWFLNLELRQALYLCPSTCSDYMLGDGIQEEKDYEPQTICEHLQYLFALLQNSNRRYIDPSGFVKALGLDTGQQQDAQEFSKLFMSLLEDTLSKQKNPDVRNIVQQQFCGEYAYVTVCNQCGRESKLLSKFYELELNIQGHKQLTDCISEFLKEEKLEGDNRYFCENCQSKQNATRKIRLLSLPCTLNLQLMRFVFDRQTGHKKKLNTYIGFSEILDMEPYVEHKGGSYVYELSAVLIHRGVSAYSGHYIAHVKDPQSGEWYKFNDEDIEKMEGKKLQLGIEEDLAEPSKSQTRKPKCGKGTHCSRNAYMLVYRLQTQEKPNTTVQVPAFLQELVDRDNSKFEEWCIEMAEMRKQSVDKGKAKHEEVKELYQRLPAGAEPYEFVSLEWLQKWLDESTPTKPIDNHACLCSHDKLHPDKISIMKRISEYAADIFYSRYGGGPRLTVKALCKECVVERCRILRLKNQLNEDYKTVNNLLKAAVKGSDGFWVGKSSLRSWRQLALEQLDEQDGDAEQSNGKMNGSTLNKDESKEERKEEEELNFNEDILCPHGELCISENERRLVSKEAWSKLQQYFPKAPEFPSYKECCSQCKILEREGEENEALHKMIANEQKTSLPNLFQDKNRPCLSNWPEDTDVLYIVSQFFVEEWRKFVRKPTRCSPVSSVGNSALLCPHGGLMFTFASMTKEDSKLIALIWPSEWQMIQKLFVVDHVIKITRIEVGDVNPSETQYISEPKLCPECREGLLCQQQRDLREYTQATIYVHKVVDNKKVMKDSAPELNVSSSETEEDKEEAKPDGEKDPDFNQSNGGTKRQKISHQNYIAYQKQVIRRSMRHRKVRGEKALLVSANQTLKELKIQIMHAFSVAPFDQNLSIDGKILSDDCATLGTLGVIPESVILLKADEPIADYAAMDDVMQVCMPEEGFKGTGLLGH
Procedure, shortened: as §1

[5] = biological target: T4, USP5 (UniProt P45974)
T4 sequence (whole entry): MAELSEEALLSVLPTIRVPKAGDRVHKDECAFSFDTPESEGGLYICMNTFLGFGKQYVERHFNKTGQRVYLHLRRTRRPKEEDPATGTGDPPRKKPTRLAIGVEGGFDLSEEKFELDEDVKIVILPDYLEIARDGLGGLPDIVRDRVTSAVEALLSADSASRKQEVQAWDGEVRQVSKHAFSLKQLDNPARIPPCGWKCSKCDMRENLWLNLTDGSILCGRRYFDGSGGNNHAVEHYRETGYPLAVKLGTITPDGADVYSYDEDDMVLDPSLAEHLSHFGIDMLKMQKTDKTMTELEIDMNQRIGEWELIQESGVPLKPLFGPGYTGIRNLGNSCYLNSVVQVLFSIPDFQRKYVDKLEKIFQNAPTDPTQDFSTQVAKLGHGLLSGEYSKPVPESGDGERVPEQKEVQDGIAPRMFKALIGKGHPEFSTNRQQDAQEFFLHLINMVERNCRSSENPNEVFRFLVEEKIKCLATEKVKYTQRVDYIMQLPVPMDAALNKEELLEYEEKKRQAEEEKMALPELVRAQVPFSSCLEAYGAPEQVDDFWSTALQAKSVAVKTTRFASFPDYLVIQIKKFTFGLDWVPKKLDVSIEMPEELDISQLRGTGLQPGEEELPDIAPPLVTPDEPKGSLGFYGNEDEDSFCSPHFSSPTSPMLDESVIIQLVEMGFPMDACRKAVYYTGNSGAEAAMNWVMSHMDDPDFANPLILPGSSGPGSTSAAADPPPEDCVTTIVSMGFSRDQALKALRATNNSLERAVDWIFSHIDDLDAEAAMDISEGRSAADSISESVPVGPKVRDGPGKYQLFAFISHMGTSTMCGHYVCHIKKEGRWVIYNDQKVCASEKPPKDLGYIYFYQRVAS
Procedure, shortened: as §1

[6] = biological target: USP54 (UniProt Q70EL1)
Procedure, shortened: as §1

[7] = biological target: USP7 (UniProt Q93009)
Procedure, shortened: as §1

[8] = biological target: T5, USP8 (UniProt P40818)
T5 sequence (whole entry): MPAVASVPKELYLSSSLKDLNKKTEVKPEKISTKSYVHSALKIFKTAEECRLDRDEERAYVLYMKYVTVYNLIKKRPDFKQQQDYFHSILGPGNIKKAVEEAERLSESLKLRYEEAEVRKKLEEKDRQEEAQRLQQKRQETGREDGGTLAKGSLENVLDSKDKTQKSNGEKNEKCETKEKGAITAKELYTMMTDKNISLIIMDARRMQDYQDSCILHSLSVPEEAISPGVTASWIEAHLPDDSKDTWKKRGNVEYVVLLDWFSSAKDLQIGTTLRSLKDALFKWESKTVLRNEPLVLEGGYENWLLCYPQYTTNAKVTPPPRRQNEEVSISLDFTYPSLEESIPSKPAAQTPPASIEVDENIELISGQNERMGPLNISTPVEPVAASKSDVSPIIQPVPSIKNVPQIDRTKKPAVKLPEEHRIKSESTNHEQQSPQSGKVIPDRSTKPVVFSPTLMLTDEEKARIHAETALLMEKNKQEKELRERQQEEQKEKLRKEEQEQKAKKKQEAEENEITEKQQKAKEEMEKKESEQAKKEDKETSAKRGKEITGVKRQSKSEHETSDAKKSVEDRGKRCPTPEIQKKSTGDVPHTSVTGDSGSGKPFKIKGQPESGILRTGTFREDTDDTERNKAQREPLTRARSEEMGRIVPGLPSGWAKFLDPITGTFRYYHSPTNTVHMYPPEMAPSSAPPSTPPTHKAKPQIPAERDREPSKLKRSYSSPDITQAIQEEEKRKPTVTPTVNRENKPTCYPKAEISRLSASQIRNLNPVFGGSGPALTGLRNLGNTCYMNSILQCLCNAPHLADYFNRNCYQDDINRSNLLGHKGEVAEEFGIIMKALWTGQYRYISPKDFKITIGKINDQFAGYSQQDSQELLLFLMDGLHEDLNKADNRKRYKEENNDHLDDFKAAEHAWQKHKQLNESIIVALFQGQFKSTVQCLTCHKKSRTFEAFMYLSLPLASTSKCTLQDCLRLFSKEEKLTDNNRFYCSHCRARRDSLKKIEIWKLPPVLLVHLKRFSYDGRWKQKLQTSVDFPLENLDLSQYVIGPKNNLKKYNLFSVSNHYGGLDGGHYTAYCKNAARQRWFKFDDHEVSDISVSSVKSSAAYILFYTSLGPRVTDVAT
Procedure, shortened: as §1

[9] = biological target: USP9X (UniProt Q93008)
Procedure, shortened: as §1

[10] = biological target: UniProt O00487
Procedure, shortened: as §1

Measured: log2 ratio of Biotin-Ahx-Ub-VS probe labelling

USP54, sequence (Q70EL1 whole entry): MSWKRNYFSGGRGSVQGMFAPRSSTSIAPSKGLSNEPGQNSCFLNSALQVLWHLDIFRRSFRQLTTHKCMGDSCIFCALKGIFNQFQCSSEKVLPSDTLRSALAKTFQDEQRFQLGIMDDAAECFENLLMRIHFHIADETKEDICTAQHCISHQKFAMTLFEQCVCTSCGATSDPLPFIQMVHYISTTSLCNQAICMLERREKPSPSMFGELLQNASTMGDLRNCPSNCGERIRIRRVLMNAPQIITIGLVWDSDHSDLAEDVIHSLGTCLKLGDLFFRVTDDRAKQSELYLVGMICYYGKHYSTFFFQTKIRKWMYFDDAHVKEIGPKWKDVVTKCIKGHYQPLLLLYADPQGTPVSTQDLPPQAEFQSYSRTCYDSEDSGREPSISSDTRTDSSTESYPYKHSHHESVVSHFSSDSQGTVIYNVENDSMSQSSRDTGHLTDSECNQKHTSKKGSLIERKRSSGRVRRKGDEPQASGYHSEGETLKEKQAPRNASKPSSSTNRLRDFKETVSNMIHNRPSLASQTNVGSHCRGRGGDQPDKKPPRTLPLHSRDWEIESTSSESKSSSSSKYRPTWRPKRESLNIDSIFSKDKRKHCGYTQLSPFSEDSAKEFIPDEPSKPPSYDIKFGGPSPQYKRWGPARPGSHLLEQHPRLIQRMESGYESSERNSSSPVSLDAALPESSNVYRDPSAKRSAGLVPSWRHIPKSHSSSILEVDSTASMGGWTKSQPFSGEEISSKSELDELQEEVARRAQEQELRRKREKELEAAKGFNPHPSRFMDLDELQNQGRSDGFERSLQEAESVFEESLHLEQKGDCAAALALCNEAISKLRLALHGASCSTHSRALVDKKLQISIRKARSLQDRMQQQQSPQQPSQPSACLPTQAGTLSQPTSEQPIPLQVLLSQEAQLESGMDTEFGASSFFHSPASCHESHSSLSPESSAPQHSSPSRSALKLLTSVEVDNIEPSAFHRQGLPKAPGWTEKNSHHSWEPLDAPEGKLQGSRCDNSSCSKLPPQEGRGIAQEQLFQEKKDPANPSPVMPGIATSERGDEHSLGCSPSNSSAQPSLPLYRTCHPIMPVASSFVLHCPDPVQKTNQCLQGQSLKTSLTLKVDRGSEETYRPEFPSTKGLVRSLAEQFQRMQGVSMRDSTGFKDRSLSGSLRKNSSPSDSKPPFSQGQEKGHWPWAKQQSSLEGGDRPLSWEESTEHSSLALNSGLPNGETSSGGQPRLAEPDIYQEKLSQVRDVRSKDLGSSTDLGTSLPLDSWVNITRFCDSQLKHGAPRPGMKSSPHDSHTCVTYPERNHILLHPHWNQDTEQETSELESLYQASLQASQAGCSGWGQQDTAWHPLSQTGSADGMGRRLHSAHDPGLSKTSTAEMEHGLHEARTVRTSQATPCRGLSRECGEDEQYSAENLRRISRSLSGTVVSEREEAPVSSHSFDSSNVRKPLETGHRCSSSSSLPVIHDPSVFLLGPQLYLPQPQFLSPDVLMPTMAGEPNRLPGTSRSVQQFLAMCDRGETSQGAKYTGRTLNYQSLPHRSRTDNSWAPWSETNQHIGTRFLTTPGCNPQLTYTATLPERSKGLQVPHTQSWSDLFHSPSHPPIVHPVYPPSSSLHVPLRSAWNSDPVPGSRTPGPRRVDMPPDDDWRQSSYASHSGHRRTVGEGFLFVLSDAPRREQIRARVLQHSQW
UniProt O00487, sequence (O00487 whole entry): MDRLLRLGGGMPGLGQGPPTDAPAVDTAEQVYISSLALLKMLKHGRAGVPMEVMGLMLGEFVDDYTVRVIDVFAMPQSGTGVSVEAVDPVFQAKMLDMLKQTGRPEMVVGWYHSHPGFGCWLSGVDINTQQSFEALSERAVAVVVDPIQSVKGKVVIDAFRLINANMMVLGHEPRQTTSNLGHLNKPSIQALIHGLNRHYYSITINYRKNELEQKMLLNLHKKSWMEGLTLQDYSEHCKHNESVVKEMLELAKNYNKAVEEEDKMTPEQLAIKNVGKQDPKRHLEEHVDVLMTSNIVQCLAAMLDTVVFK
USP46, sequence (P62068 whole entry): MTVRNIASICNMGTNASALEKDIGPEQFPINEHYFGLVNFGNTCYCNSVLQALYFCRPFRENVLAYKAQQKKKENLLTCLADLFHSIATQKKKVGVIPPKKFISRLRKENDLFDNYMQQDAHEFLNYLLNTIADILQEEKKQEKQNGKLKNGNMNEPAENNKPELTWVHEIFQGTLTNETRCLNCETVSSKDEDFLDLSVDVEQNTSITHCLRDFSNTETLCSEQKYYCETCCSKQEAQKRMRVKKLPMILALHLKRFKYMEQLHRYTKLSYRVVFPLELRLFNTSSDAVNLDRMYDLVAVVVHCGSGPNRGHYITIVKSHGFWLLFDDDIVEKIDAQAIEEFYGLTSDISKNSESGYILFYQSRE
USP9X, sequence (Q93008 whole entry): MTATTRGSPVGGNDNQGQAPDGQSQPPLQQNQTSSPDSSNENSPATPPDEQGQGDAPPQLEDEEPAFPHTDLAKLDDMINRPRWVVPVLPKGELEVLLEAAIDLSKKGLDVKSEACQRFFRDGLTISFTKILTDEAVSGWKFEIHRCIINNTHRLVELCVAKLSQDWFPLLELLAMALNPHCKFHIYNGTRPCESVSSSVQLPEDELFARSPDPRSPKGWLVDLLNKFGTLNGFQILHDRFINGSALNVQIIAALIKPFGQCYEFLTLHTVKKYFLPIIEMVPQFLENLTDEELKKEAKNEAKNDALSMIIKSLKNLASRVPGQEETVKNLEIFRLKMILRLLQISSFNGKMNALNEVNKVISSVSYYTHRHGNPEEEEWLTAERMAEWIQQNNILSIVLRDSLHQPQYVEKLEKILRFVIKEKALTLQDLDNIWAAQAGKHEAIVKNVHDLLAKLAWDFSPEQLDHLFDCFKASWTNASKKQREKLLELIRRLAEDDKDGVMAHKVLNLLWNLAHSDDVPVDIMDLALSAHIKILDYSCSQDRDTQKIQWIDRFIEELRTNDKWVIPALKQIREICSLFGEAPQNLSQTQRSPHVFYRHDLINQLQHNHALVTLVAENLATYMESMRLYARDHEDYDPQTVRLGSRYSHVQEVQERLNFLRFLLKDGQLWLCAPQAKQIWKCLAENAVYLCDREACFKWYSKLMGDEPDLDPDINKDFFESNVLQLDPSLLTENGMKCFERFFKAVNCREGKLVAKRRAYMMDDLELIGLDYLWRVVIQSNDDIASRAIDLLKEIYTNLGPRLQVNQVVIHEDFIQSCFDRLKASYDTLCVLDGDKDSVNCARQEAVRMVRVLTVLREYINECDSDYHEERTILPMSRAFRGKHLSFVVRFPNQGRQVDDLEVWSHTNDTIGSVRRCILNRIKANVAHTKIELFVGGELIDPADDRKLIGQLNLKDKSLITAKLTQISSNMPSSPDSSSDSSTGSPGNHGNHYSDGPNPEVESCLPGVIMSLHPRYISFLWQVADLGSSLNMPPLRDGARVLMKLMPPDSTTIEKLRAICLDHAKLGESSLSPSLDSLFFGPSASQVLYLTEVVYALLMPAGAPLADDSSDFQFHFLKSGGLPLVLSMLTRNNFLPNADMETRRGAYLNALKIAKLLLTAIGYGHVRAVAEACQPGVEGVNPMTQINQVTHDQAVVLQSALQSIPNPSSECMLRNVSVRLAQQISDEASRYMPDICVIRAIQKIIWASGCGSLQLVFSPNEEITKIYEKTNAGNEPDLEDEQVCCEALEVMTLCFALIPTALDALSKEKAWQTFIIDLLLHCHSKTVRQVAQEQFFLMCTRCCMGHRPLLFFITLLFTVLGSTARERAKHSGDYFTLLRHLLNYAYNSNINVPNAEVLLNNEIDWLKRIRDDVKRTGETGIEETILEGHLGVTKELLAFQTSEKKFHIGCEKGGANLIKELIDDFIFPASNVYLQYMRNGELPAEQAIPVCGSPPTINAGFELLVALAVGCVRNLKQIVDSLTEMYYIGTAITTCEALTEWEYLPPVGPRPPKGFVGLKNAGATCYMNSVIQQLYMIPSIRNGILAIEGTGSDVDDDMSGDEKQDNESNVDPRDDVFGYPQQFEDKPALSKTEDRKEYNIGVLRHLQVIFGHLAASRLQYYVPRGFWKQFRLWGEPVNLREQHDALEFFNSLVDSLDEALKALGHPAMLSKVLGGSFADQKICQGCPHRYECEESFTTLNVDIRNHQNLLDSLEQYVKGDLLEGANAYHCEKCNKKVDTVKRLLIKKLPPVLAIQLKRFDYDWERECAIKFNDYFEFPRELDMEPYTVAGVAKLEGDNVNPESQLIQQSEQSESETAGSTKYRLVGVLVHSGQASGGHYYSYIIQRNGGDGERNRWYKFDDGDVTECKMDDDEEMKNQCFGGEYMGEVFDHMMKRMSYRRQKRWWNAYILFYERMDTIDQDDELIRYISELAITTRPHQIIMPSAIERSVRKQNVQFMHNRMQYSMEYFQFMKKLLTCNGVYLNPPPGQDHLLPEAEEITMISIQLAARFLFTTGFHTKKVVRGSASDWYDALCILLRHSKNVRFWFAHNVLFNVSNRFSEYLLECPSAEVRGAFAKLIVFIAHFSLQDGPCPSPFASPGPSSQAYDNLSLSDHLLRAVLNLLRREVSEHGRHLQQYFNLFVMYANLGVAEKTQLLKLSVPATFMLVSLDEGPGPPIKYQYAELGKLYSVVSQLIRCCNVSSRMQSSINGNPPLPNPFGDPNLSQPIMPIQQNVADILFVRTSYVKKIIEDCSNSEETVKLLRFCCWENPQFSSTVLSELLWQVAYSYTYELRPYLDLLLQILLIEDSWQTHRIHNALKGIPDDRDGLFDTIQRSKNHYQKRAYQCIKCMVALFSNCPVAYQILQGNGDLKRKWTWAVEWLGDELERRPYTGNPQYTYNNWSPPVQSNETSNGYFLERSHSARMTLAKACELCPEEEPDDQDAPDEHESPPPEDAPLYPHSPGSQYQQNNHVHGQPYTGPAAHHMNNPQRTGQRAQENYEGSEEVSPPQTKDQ

O=C(CCl)N1CCOC(CCc2ccccc2)C1 (stereo not given)
inactive: [1] 0.335 | [2] -0.509 | [3] -1.03 | [4] -0.472 | [5] -0.132 | [6] 0.433 | [7] -0.763 | [8] -0.555 | [9] -0.43 | [10] -0.235
